D1 antagonist – antagonists of human D1 dopamine receptor. 3.2% of 360,000 active. HEK293 TREx D1 cells, calcium flux, dopamine EC80; active compounds read low. P21728. AID 504652. activity change, negative = inhibition, % at 10 µM; in the data active = activity change below about -30%
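HEK293 T-REx cells expressing inducible, force-coupled D1 receptor; no-wash Ca dye, 30–90 min RT. Cmpd → 180 s read at 1 Hz → EC80 DA → 180 s read.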
D1 ag – agonists of human D1 dopamine receptor. P21728. HEK293 T-REx D1 cells, calcium flux, agonist mode. activation, % at 2 µM. 1% of 360,000 active; in the data active = activation above about 30%
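Tetracycline-induced HEK293 TREx D1 cells, force-coupled to calcium signalling, were dye-loaded with a no-wash calcium kit. Compound was pin-added after a 10 s baseline. Fluorescence was read kinetically at 1 cycle/s for 180 s, with calcium rises flagged as agonism.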
ERG-DNA inh – inhibitors of human ERG Ets domain-DNA interaction | fluorescence polarization, His-ERG Ets domain / labelled DNA | Potency, µM (doses to about 76.9 µM), hits mostly inhibitors | AID 624246 | 0.028% of 370,000 active; active = well fitted inhibition curve with a large enough effect in the polarisation, with a control signal flat; inconclusive = small, poorly fitted or top-dose-only effect, or effect the other way, or a change in a side signal; inactive = no such curve, though single readings can be large or run the other way; the % refers to the polarisation;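 also: polarization taken with two DNA probes labelled with fluorescein and Texas red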
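His-tagged ERG Ets domain (1 uM in the protein solution; 300mM KCl, 50mM Tris-HCl, 1mM EDTA, 1mM DTT, pH 7.5) received compound, then a probe mix of 5 nM fluorescein-DNA and 100nM Texas-615-DNA. Fluorescence polarization was read for both dyes.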
DRD3 antagonist – D3 dopamine receptor (human) antagonism. P35462. D3R cells, DiscoveRx beta-arrestin luminescence, antagonist mode; active compounds read low. max response, negative = inhibition, %. 2.5% of 360,000 active. AID 652054; in the data active = max response below about -50%; inconclusive = no clear call, values can overlap the other calls
Target sequence (P35462 whole entry, looked up): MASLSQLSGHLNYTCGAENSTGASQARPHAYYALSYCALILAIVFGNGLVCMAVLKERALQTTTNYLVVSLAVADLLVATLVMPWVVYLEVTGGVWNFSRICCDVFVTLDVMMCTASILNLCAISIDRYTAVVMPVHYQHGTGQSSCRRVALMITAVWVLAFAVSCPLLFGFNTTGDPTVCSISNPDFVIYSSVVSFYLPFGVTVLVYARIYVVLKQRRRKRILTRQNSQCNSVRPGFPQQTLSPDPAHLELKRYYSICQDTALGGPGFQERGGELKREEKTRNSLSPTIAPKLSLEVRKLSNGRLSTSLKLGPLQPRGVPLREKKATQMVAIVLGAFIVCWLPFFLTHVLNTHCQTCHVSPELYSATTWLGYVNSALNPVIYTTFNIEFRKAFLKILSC
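Cells expressing the human receptor were seeded at 1500 cells/well, incubated overnight at 37 degrees C in 5% CO2, then exposed to library compounds with dopamine controls for 90 minutes at 37 degrees C before luminescent detection.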
D1 PAM – enhances dopamine response at the human D1 receptor. P21728. HEK293 TREx D1 cells, calcium flux, dopamine EC20 potentiation. potentiation, % at 10 µM. 0.036% of 360,000 active; in the data active = potentiation above about 30%
DRD3 agonist – D3 dopamine receptor (human) agonism; P35462; D3R DiscoveRx beta-arrestin cells, luminescence, 90 min; max activation, %; 0.58% of 410,000 active; in the data active = max activation above about 30%
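Agonist mode: compounds and dopamine controls were applied to plated cells for 90 min at 37 degrees C after an overnight attachment at 1500 cells/well. Luminescent read-out followed 30 - 60 minutes at room temperature with DiscoveRx detection reagent.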
A number is an active result; i = inactive; ? = inconclusive; nt = no result shown. Most compounds without a hit are left out; they make up all but 6.1% or so of the library.

SMILES	D1 antagonist	D1 ag	ERG-DNA inh	DRD3 antagonist	D1 PAM	DRD3 agonist
COc1ccc(C(C[N+](=O)[O-])C2(c3ccc(OC)c(OC)c3)C(=O)c3ccccc3C2=O)cc1 (stereo unspecified)	i	i	i	-82	i	i
S=C(NCc1ccc2c(c1)OCO2)Nc1ccc2nsnc2c1	-33	34	i	i	i	i
C=CCc1ccc(OCCCCN2CC(C)CC(C)C2)c(OC)c1 (stereo unspecified)	i	i	i	-105	i	i
CC1CCN(c2ncnc3ccccc23)CC1	-34	i	i	i	i	i
CCOC(=O)c1cc2c(C)n(-c3ccc(OCC)cc3)c(C)c2cc(C(=O)OCC)c1=O	i	i	i	i	i	i
COc1cc(C(=O)NNC(=O)COc2cccc(F)c2)ccc1OCC(=O)N1CCOCC1	i	i	i	i	i	i
O=C(Nc1ccc(F)cc1)c1ccc2c(=O)n3c(nc2c1)CCCCC3	i	i	i	i	i	i
COc1ccc(C(=O)N2CCCC(Nc3ccc(C)c(C)c3)C2)c(OC)n1 (stereo unspecified)	i	i	i	i	i	i
N#C/C(=C(/O)COC(=O)c1ccccc1O)c1nc2ccccc2s1	i	i	i	i	i	i
Cc1cc(NC(=O)CSc2ccc3nnc(-c4ccccn4)n3n2)no1	-32	i	i	i	i	i
Cn1c(=O)cc(SCC(=O)N2CCN(c3ccccc3)CC2)c2ccccc21	i	i	i	i	i	i
COc1ccccc1Nc1c2c(nc3ccccc13)CCC2	-38	i	i	i	i	i
Cc1c(Cl)cccc1NC(=O)CN1CCC(C(O)(c2ccccc2)c2ccccc2)CC1	i	i	i	-62	i	i
Cc1ccc2[nH]c(=O)c3cc(C(=O)N(C)c4ccc(Br)cc4)sc3c2c1	i	i	i	nt	i	i
O=S(=O)(c1ccc(Br)s1)N1CCCCC1	i	i	nt	?	i	i
Clc1ccccc1Cc1noc(CN2CCN(c3cnccn3)CC2)n1	i	i	i	i	i	i
CC(C)CNC(=O)c1ccc(Cl)c(NC(=O)COc2ccccc2)c1	i	i	nt	nt	i	nt
Cc1cccc(N2C(=O)C(O)=C(C(=O)c3cccs3)C2c2ccc(F)cc2)n1 (stereo unspecified)	i	i	i	i	i	i
CC(C)(C)N1C(=O)[C@H]2[C@@H](c3ccc(Br)cc3)N3C(=O)N(c4ccc(Br)cc4)C(=O)[C@@]3(Cc3ccccc3)[C@H]2C1=O	i	i	i	i	i	i
CC(=O)c1cccc(CN2CCN(Cc3ccc(C)cc3)C(CCO)C2)c1 (stereo unspecified)	i	i	i	-74	i	i
Cc1ccc(NC(=O)C2C3CCCC2C3c2ccccc2)c(C)c1 (stereo unspecified)	i	i	i	i	i	i
O=C1C(Cl)=C(N2CCCC2)C(=O)N1c1ccc(F)cc1	-33	i	i	i	i	i
O=C(Nc1ccc(-c2nc3ccccc3o2)cc1)c1ccc(N2CCOCC2)c([N+](=O)[O-])c1	i	i	i	i	i	i
CC(C)CCNC(=O)C(c1cccs1)N(CC1CCCO1)C(=O)Cn1nnc2ccccc21 (stereo unspecified)	i	i	i	i	i	i
O=C(CSc1nc2ccccc2[nH]1)NC(=O)NCc1ccco1	-40	i	i	i	i	i
SMILES	D1 antagonist	D1 ag	ERG-DNA inh	DRD3 antagonist	D1 PAM	DRD3 agonist
COc1cccc2cc(-c3nc(Nc4cccc(C)c4)sc3C)c(=O)oc12	i	i	i	nt	i	80
CN(Cc1cccs1)C(=O)Cc1csc(-c2ccccc2)n1	i	i	i	i	i	i
CC1CCCN(CCCNC(=O)Cn2ncc3c([nH]c4ccccc43)c2=O)C1 (stereo unspecified)	i	i	i	nt	i	i
COc1ccccc1N1CCN(C(=O)c2cc3c(=O)n(C)c4ccccc4c3s2)CC1	-53	i	i	nt	i	i
CCn1c(SCC(=O)Nc2nc3ccccc3s2)nnc1-c1ccc(Br)cc1	i	i	i	i	i	i
O=C(NC1CC2CCCC(C1)N2Cc1ccccc1)c1ccc([N+](=O)[O-])cc1 (stereo unspecified)	-56.6	i	i	-88.6	i	i
CCOc1ccccc1NC(=O)CCc1c(C)nn(-c2ccc(N3CCOCC3)nn2)c1C	-68	i	i	nt	i	i
Cc1ccccc1-n1nc(C)c2cc(C(=O)NCc3cccnc3)sc21	i	i	i	-60	i	i
Cc1c(C(=O)NCc2ccccc2C(F)(F)F)sc(=O)n1Cc1ccc2ccccc2c1	nt	nt	nt	i	nt	i
CN(Cc1ccccc1)C(=O)c1ccc(NC(=O)C2CCCN(C(=O)OC(C)(C)C)C2)cc1 (stereo unspecified)	nt	nt	i	i	nt	i
CCCCc1ccc(NC(=O)Nc2cc(C)nn2C)cc1	i	i	32µM	i	i	i
COc1cccc(NC(=O)N2CCCc3ccccc32)c1	i	i	i	i	i	i
CN(C)Cc1c(C(=O)Nc2ccccc2)[nH]c2ccccc12	i	i	i	-57.3	i	i
O=C(NC1CCCCC1)c1cc(Nc2ccccc2)nc2ccccc12	i	i	i	nt	i	i
Cc1cccc(-n2c(C)nc3cc(C(=O)NCC4CCCO4)ccc32)c1 (stereo unspecified)	i	i	i	i	i	i
CCN(CC)CCNc1nc(C(F)(F)F)nc2c1nnn2Cc1ccccc1	-92	i	i	i	i	i
Cc1ccc(S(=O)(=O)n2nc(OC(=O)c3cccs3)cc2N)cc1	i	i	i	?	i	i
Cc1ccc(-c2csc(C(C)(O)c3ccc(F)c(F)c3)n2)cc1C (stereo unspecified)	nt	nt	nt	-69	nt	i
CCC(=O)NCCCCCCCCCNC(=O)CC	i	i	i	i	i	i
O=C(Nn1c(O)c(C=C2N=c3ccccc3=N2)sc1=S)c1cccc(Cl)c1	i	i	i	-53	i	i

High-throughput results: PubChem, National Center for Advancing Translational Sciences (NCATS)
